# Results published in PubChem BioAssay (NCATS).
# Results filed as inconclusive are left out. A call without a number means that no potency is given here. Calls of active or inactive are those of the source. Unless noted, calls follow the shape of the dose curve; as a rule, active = well fitted curve in the direction sought with a large enough effect; inconclusive = small, poorly fitted or top-dose-only effect, or another doubt; inactive = no such curve, though single readings can be large; an effect the other way counts as inactive or inconclusive.
# How the values were obtained:
# [1] = biological target: ATP-dependent 6-phosphofructokinase (Trypanosoma brucei brucei) (UniProt O15648); assay: qHTS Assay to Find Inhibitors of T. brucei phosphofructokinase: hit validation (AID 492961);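 also: luminescence reports ADP formed as PFK phosphorylates fructose-6-phosphate with ATP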
# Summary of the method: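 Compounds titrated; %activity normalized to 0x and 1x enzyme controls, curve-fitted. Readout: ADP-Glo luminescence after 45 min room-temperature reaction of 1.25 nM PFK, 0.1 mM ATP, 0.5 mM F6P, pH 8.0.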
# [2] = biological target: Ubiquitin carboxyl-terminal hydrolase 1 (Homo sapiens) (UniProt O94782); assay: Inhibitors of USP1/UAF1: Pilot qHTS (AID 504865);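 also: rhodamine fluorescence freed from ubiquitin-rhodamine substrate followed over time; top concentration of the series differs between compounds; nearly all actives have a fitted effect of over 35% in size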
# Summary of the method: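 USP1/UAF1 complex (1nM) preincubated with compound 15 min at room temperature, then Ub-Rho substrate (150nM final) added. Fluorescence read kinetically at 480/540 nm, 6 reads every 60 seconds. Buffer: 50mM HEPES pH 7.8, 0.5mM EDTA, 0.1 mg/ml BSA, 1mM TCEP, 0.01% Tween-20.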
# [3] = biological target: Luciferin 4-monooxygenase (Photinus pyralis) (UniProt P08659); assay: Biochemical firefly luciferase enzyme assay for NPC (AID 624030);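 also: purified P. pyralis luciferase at 10 nM with luciferin and ATP substrate; nearly all actives have a fitted effect of over 70% in size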
# Summary of the method: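 Purified P. pyralis luciferase at 10 nM in 50 mM Tris Acetate (final), luminescence read within 5 minutes of enzyme addition to compounds. Activity normalised to PTC124 versus DMSO; concentration-response curves classed by r2, magnitude and activity.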
# [4] = S16 Schwann cell PMP22 intronic element beta-lactamase assay (AID 624044; calls by dose curve; also: nearly all actives have a fitted effect of over 15% in size); settings: S16 rat Schwann cells, PMP22 element beta-lactamase FRET, 24 h; ratio activity, negative = inhibition: at 38.3 µM (top of the series) unless noted
# Summary of the method: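 Beta-lactamase reporter under a PMP22 intronic regulatory element in stable S16 rat Schwann cells; 24 h compound exposure. 460 nm blue signal normalized between DMSO (0%) and potassium clavulanate, with 535 nm FRET tracking viability; curves classed by r2 and response.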
# [5] = biological target: Glutathione peroxidase 1 (Homo sapiens) (UniProt P07203); assay: Primary qHTS Assay for Inhibitors of Recombinant Selenoprotein Glutathione Peroxidase 1 (GPX1) (AID 1845191); also: nearly all actives have a fitted effect of over 65% in size
# Summary of the method: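 GR-coupled readout: NADPH consumption tracked by fluorescence, ex 340/em 450 nm, at t=0 and after 15 min at RT. Final mix 10 nM GPX1, 1 mM GSH, 0.5 mM CHP, 0.5 mM NADPH, 100 nM GR, 0.01% BSA, following 30 min enzyme–compound preincubation.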
# [6] = biological target: Phospholipid hydroperoxide glutathione peroxidase GPX4 (Homo sapiens) (UniProt P36969); assay: Primary qHTS Assay for Inhibitors of Recombinant Selenoprotein Glutathione Peroxidase 4 (GPX4) (AID 1845192); also: nearly all actives have a fitted effect of over 65% in size
# Summary of the method: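 Steps: GPX4 plus compound, 30 min RT; add GR/GSH/NADPH master mix; start with cumene hydroperoxide; read 340/450 nm fluorescence at 0 and 15 min. Finals were 200 nM GPX4, 1 mM GSH, 0.5 mM CHP, 0.5 mM NADPH, 100 nM GR.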
# [7] = qHTS profiling for inhibitors of Plasmodium falciparum proliferation (AID 504749); also: nearly all actives have a fitted effect of over 60% in size; also: potency is read from the fitted curve at half-maximal effect; settings: P. falciparum in erythrocytes, SYBR Green DNA, 72 h, at 28.7 µM (top of the series)
# Summary of the method: (§1)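 Each compound contacts P. falciparum-infected red blood cells for 72 h at 37 C; lysis buffer (Tris, EDTA, saponin, Triton X, SYBR Green I) is added and fluorescence measured next morning; values normalized to controls.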
# 3D7 = assay: as above; settings: P. falciparum in erythrocytes, SYBR Green DNA, 72 h; series mostly up to 28.7 µM
# Summary of the method: as §1
# 7G8 = assay: as above; settings: P. falciparum in erythrocytes, SYBR Green DNA, 72 h; series mostly up to 12.8 µM
# Summary of the method: as §1
# AA1029 = assay: as above; settings: P. falciparum in erythrocytes, SYBR Green DNA, 72 h; series mostly up to 28.7 µM
# Summary of the method: as §1
# ATS189 = assay: as above; settings: P. falciparum in erythrocytes, SYBR Green DNA, 72 h; series mostly up to 28.7 µM
# Summary of the method: as §1
# ATS95 = assay: as above; settings: P. falciparum in erythrocytes, SYBR Green DNA, 72 h; series mostly up to 28.7 µM
# Summary of the method: as §1
# C2A = assay: as above; settings: P. falciparum in erythrocytes, SYBR Green DNA, 72 h; series mostly up to 28.7 µM
# Summary of the method: as §1
# CP185 = assay: as above; settings: P. falciparum in erythrocytes, SYBR Green DNA, 72 h; series mostly up to 28.7 µM
# Summary of the method: as §1
# CP191 = assay: as above; settings: P. falciparum in erythrocytes, SYBR Green DNA, 72 h; series mostly up to 28.7 µM
# Summary of the method: as §1
# CP192 = assay: as above; settings: P. falciparum in erythrocytes, SYBR Green DNA, 72 h; series mostly up to 28.7 µM
# Summary of the method: as §1
# CP194 = assay: as above; settings: P. falciparum in erythrocytes, SYBR Green DNA, 72 h; series mostly up to 28.7 µM
# Summary of the method: as §1
# CP201 = assay: as above; settings: P. falciparum in erythrocytes, SYBR Green DNA, 72 h; series mostly up to 28.7 µM
# Summary of the method: as §1
# CP211 = assay: as above; settings: P. falciparum in erythrocytes, SYBR Green DNA, 72 h; series mostly up to 28.7 µM
# Summary of the method: as §1
# CP215 = assay: as above; settings: P. falciparum in erythrocytes, SYBR Green DNA, 72 h; series mostly up to 28.7 µM
# Summary of the method: as §1
# CP217 = assay: as above; settings: P. falciparum in erythrocytes, SYBR Green DNA, 72 h; series mostly up to 28.7 µM
# Summary of the method: as §1
# CP238 = assay: as above; settings: P. falciparum in erythrocytes, SYBR Green DNA, 72 h; series mostly up to 28.7 µM
# Summary of the method: as §1
# CP247 = assay: as above; settings: P. falciparum in erythrocytes, SYBR Green DNA, 72 h; series mostly up to 28.7 µM
# Summary of the method: as §1
# CP250 = assay: as above; settings: P. falciparum in erythrocytes, SYBR Green DNA, 72 h; series mostly up to 12.8 µM
# Summary of the method: as §1
# CP252 = assay: as above; settings: P. falciparum in erythrocytes, SYBR Green DNA, 72 h; series mostly up to 12.8 µM
# Summary of the method: as §1
# CP256 = assay: as above; settings: P. falciparum in erythrocytes, SYBR Green DNA, 72 h; series mostly up to 28.7 µM
# Summary of the method: as §1
# CP260 = assay: as above; settings: P. falciparum in erythrocytes, SYBR Green DNA, 72 h; series mostly up to 28.7 µM
# Summary of the method: as §1
# CP262 = assay: as above; settings: P. falciparum in erythrocytes, SYBR Green DNA, 72 h; series mostly up to 28.7 µM
# Summary of the method: as §1
# CP265 = assay: as above; settings: P. falciparum in erythrocytes, SYBR Green DNA, 72 h; series mostly up to 12.8 µM
# Summary of the method: as §1
# CP266 = assay: as above; settings: P. falciparum in erythrocytes, SYBR Green DNA, 72 h; series mostly up to 12.8 µM
# Summary of the method: as §1
# CP268 = assay: as above; settings: P. falciparum in erythrocytes, SYBR Green DNA, 72 h; series mostly up to 28.7 µM
# Summary of the method: as §1
# CP269 = assay: as above; settings: P. falciparum in erythrocytes, SYBR Green DNA, 72 h; series mostly up to 28.7 µM
# Summary of the method: as §1
# CP286 = assay: as above; settings: P. falciparum in erythrocytes, SYBR Green DNA, 72 h; series mostly up to 28.7 µM
# Summary of the method: as §1
# CP291 = assay: as above; settings: P. falciparum in erythrocytes, SYBR Green DNA, 72 h; series mostly up to 28.7 µM
# Summary of the method: as §1
# CP297 = assay: as above; settings: P. falciparum in erythrocytes, SYBR Green DNA, 72 h; series mostly up to 28.7 µM
# Summary of the method: as §1
# CP305 = assay: as above; settings: P. falciparum in erythrocytes, SYBR Green DNA, 72 h; series mostly up to 28.7 µM
# Summary of the method: as §1
# CP315 = assay: as above; settings: P. falciparum in erythrocytes, SYBR Green DNA, 72 h; series mostly up to 28.7 µM
# Summary of the method: as §1
# CP325 = assay: as above; settings: P. falciparum in erythrocytes, SYBR Green DNA, 72 h; series mostly up to 28.7 µM
# Summary of the method: as §1
# CP329 = assay: as above; settings: P. falciparum in erythrocytes, SYBR Green DNA, 72 h; series mostly up to 28.7 µM
# Summary of the method: as §1
# CP335 = assay: as above; settings: P. falciparum in erythrocytes, SYBR Green DNA, 72 h; series mostly up to 12.8 µM
# Summary of the method: as §1
# DIV14 = assay: as above; settings: P. falciparum in erythrocytes, SYBR Green DNA, 72 h; series mostly up to 28.7 µM
# Summary of the method: as §1
# Dd2 = assay: as above; settings: P. falciparum in erythrocytes, SYBR Green DNA, 72 h; series mostly up to 28.7 µM
# Summary of the method: as §1
# ECU = assay: as above; settings: P. falciparum in erythrocytes, SYBR Green DNA, 72 h; series mostly up to 28.7 µM
# Summary of the method: as §1
# FAB9 = assay: as above; settings: P. falciparum in erythrocytes, SYBR Green DNA, 72 h; series mostly up to 28.7 µM
# Summary of the method: as §1
# GB4 = assay: as above; settings: P. falciparum in erythrocytes, SYBR Green DNA, 72 h; series mostly up to 28.7 µM
# Summary of the method: as §1
# ICS = assay: as above; settings: P. falciparum in erythrocytes, SYBR Green DNA, 72 h; series mostly up to 28.7 µM
# Summary of the method: as §1
# JCK = assay: as above; settings: P. falciparum in erythrocytes, SYBR Green DNA, 72 h; series mostly up to 28.7 µM
# Summary of the method: as §1
# P94_40 = assay: as above; settings: P. falciparum in erythrocytes, SYBR Green DNA, 72 h; series mostly up to 28.7 µM
# Summary of the method: as §1
# PC49 = assay: as above; settings: P. falciparum in erythrocytes, SYBR Green DNA, 72 h; series mostly up to 28.7 µM
# Summary of the method: as §1
# TAB109 = assay: as above; settings: P. falciparum in erythrocytes, SYBR Green DNA, 72 h; series mostly up to 12.8 µM
# Summary of the method: as §1
# TAB113 = assay: as above; settings: P. falciparum in erythrocytes, SYBR Green DNA, 72 h; series mostly up to 28.7 µM
# Summary of the method: as §1
# Sequence of Ubiquitin carboxyl-terminal hydrolase 1 (Homo sapiens) (O94782 whole entry, looked up): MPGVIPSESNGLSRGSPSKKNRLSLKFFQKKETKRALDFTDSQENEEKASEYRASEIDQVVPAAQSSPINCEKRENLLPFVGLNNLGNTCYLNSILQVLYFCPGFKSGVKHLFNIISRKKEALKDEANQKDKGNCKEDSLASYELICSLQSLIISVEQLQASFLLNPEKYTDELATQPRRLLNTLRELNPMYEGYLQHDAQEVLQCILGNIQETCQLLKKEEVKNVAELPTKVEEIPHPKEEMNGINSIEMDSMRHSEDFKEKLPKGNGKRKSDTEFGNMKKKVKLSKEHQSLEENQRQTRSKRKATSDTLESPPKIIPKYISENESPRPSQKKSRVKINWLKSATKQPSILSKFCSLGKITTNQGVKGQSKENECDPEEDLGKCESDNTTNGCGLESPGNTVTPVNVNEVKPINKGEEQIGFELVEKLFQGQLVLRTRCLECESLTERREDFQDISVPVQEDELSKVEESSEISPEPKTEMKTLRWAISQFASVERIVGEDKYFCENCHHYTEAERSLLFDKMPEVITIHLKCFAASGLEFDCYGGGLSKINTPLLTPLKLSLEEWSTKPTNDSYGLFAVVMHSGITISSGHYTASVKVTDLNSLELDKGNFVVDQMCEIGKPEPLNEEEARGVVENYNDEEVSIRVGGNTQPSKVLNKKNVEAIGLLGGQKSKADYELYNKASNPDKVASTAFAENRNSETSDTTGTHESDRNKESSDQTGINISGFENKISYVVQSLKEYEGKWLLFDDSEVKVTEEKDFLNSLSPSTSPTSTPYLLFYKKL
# Sequence of Luciferin 4-monooxygenase (Photinus pyralis) (P08659 whole entry, looked up): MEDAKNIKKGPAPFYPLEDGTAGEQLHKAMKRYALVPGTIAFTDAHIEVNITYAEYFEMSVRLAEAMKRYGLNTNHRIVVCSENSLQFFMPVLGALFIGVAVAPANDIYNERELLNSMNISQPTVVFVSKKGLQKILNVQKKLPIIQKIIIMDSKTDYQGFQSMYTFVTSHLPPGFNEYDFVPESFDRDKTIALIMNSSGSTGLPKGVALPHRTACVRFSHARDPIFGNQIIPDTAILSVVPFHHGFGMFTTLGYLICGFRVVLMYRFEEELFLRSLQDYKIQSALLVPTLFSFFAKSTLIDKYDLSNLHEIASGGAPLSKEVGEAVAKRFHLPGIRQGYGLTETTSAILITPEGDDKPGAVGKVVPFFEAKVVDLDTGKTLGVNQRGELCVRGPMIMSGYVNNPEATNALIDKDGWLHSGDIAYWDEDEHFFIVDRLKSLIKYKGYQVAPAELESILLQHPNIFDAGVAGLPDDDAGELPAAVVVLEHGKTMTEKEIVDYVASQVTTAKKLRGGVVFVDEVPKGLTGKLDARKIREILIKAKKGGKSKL
# Sequence of Glutathione peroxidase 1 (Homo sapiens) (P07203 whole entry, looked up): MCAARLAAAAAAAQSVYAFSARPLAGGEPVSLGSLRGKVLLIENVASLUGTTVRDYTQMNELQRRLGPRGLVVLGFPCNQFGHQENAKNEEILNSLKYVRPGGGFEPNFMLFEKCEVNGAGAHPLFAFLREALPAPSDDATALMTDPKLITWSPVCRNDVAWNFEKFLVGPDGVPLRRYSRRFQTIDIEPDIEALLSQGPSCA
# Sequence of Phospholipid hydroperoxide glutathione peroxidase GPX4 (Homo sapiens) (P36969 whole entry, looked up): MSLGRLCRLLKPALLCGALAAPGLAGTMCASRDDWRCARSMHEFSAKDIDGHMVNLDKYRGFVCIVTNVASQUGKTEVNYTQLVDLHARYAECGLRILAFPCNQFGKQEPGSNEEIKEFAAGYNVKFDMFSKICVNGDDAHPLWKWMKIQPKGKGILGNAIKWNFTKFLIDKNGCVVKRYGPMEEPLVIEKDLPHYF
# Sequence of ATP-dependent 6-phosphofructokinase (Trypanosoma brucei brucei) (O15648 whole entry, looked up): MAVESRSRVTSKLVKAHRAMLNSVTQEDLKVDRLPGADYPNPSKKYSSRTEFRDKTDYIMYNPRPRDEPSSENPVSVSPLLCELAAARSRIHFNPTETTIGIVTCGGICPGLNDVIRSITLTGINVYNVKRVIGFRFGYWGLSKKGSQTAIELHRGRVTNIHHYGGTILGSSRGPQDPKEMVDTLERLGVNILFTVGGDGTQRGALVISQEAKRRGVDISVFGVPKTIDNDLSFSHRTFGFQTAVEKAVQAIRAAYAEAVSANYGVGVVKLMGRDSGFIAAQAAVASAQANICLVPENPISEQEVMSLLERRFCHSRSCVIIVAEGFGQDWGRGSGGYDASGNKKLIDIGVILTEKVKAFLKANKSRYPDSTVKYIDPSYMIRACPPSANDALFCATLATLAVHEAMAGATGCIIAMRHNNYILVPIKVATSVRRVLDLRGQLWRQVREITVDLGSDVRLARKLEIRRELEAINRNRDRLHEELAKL
structure (smiles),measurement,setting,value
C[C@]12CC[C@H](O)C[C@H]1CCC1C2CC[C@]2(C)[C@@H](c3ccc(=O)oc3)C[C@H]3O[C@]132 (some centres not stated),Potency,[1],inactive
same,Potency,[2],inactive
same,Potency,[3],inactive
same,Potency,[4],inactive
same,Potency,[5],inactive
same,Potency,[6],inactive
same,"activity, negative = inhibition",[7]; parasite line A,-25.7% (inactive)
same,"activity, negative = inhibition",[7]; parasite line B,-8.73% (inactive)
same,Potency,3D7,inactive
same,Potency,7G8,11.2 µM (active)
same,Potency,AA1029,inactive
same,Potency,ATS189,inactive
same,Potency,ATS95,inactive
same,Potency,C2A,inactive
same,Potency,CP185,inactive
same,Potency,CP191,inactive
same,Potency,CP192,inactive
same,Potency,CP194,inactive
same,Potency,CP201,inactive
same,Potency,CP211,inactive
same,Potency,CP215,inactive
same,Potency,CP217,inactive
same,Potency,CP238,inactive
same,Potency,CP247,inactive
same,Potency,CP250,inactive
same,Potency,CP252,inactive
same,Potency,CP256,inactive
same,Potency,CP260,inactive
same,Potency,CP262,inactive
same,Potency,CP265,inactive
same,Potency,CP266,inactive
same,Potency,CP268,inactive
same,Potency,CP269,inactive
same,Potency,CP286,inactive
same,Potency,CP291,inactive
same,Potency,CP297,inactive
same,Potency,CP305,inactive
same,Potency,CP315,inactive
same,Potency,CP325,inactive
same,Potency,CP329,inactive
same,Potency,CP335,inactive
same,Potency,DIV14,13.5 µM (active)
same,Potency,Dd2,inactive
same,Potency,ECU,inactive
same,Potency,FAB9,inactive
same,Potency,GB4,inactive
same,Potency,ICS,7.08 µM (active)
same,Potency,JCK,inactive
same,Potency,P94_40,inactive
same,Potency,PC49,inactive
same,Potency,TAB109,inactive
same,Potency,TAB113,inactive
